For 51 molecules, activity change, negative = inhibition and Potency results are on record in PubChem BioAssay AID1461 (National Center for Advancing Translational Sciences (NCATS), 2008).

The structures appear in SMILES notation. Out of some 220,000 compounds screened, about 2,300 (1%) were called active. A call without a number means that no potency is given here. About 6% were inconclusive and are not listed. This is one part of a sample in which actives are shown more often than they occur. A number with no mark means an inactive call. The call rests on the fitted dose curve; in most records, active means well fitted inhibition curve with a large enough effect; inconclusive means small, poorly fitted or top-dose-only effect, or effect the other way; inactive means no such curve, though single readings can be large or run the other way.
Potency means the concentration at half of the fitted maximal effect.

The target of this experiment is Neuropeptide S receptor (Homo sapiens) (UniProt Q6W5P4). Briefly: qHTS Assay for Antagonists of the Neuropeptide S Receptor: cAMP Signal Transduction. Further: nearly all actives have a fitted effect of over 50% in size. To be noted: CHO-NPSR cells, cAMP TR-FRET, antagonist mode; series mostly up to 38.3 µM. An excerpt: NIH Chemical Genomics Center [NCGC] NIH Molecular Libraries Probe Production centers Network [MLPCN] MLPCN Grant: X01-DA026210-01 Assay Submitter (PI): Heilig, Markus Alexander NCGC Assay Overview: Neuropeptide S receptor (NPSR), previously known as GPR154, is a recently de-orphanized G protein coupled receptor. Its endogenous ligand is the 20 amino acids peptide Neuropeptide S (NPS). […] NPS and its receptor are found in various tissues. Specifically they are highly expressed in brain areas that have been implicated in modulation of arousal, stress and anxiety. Central administration of NPS in mice produces an unusual profile of activity by inducing wakefulness and arousal, while at the same time suppressing anxiety. Therefore, NPSR may represent a novel drug target for the treatment of sleep and anxiety disorders. To identify NPSR antagonists, we developed a cell-based cAMP assay. NPS can stimulate the production of cAMP in Chinese hamster ovary cells stably expressing NPS receptor. This change in intracellular cAMP level can be detected by a homogeneous LANCE cAMP assay based on the TR-FRET (time resolved fluorescence resonance energy transfer) between a europium-labeled cAMP tracer complex and a cAMP-specific antibody labeled with Alexa Fluor 647. The europium-labeled cAMP tracer complex is formed by the tight interaction between Biotin-cAMP (b-cAMP) and streptavidin labeled with Europium-W8044 chelate (Eu-SA). Light pulse at 320 nm excites the europium of the cAMP tracer and the energy emitted is transferred to the Alexa molecule bound to the cAMP antibody, generating a TR-FRET signal at 665 nm. Residual energy from the europium will produce a light at 620 nm. The native unlabeled cAMP from cell lysates competes with the europium-cAMP tracer for antibody binding and reversely reduces the emission signal of Alexa by interrupting FRET between the two labeled molecules. Both emission signals from the FRET donor (620 nm) and the acceptor (665 nm) can be detected by a plate reader in the TRF mode. Expression of result in fluorescence ratio (665 nm/620 nm) helps to normalize differences due to cell density and reagent dispensing. This assay was successfully optimized to a 1536-well plate format.
Sequence of Neuropeptide S receptor (Homo sapiens) (Q6W5P4 whole entry, looked up): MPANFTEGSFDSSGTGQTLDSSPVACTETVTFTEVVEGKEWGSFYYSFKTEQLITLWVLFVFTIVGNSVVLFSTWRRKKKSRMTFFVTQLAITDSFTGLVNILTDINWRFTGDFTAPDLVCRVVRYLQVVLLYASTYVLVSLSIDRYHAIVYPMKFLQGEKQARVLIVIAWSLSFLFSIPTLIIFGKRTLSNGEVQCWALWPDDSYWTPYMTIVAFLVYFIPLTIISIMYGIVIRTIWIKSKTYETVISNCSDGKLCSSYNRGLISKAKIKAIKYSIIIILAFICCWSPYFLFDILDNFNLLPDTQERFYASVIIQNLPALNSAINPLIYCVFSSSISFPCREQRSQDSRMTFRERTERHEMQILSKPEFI
NCGC Assay Protocol Summary: A Chinese hamster ovary (CHO) cell line stably expressing the NPS receptor (CHO-NPSR) was obtained from Dr. Heilig lab at NIAAA and maintained in F-12 Kaighn's media (Invitrogen, Carlsbad, CA, 21127) supplemented with 10 % FBS, 100 units/ml penicillin, 100 ug/ml streptomycin and 250 ug/ml geneticin at 37C, 5% CO2 in a humidified atmosphere. Before the assay, aliquots of cells were frozen and stored at -135C. The assay was performed in 1536-well format. Data are reported for both the ratio of the two emission wavelengths, and also for the component 'donor' channel, Em2=620. Data were normalized to the controls for basal activity (DMSO only) and 100% inhibition (No NPS control). IC50 values were determined from concentration-response data modeled with the standard Hill equation. NPS 1536-well assay protocol: (1) Fresh or frozen CHO-NPSR cells were suspended in F-12 Kaighn's media supplemented with 10 % FBS, 100 units/ml penicillin and 100 ug/ml streptomycin. Cells were plated at 4 ul/well (1200 cells) to white, tissue culture treated 1536-well plates, and then cultured at 37C, 5 % CO2 for 16 to 30 hours. (2) Add 23 nl/well of compound in DMSO solution. The final titration for each compound was between 0.6 nM and 46 uM. (3) Add 1 ul of stimulation reagent (1X HBSS buffer, 5 mM HEPES, 0.1% BSA, 500 uM RO-201724 (Sigma-Aldrich, B8279), 1.5% Alexa 647-labeled anti-cAMP antibody (from Perkin Elmer), 100 nM NPS) (4) Incubation at 37C, 5 % CO2 for 60 min. (5) Add 1 ul/well detection reagent. Detection reagent was prepared by adding biotin labeled cAMP (4%), streptavidin labeled with Europium-W8044 chelate (1.33%) and TritonX-100 (1%) to detection buffer. […]
For orientation: qHTS replaces the single test concentration by a dilution series.
As for `Cc1ccc(C(=O)NNC2=Nc3cc([N+](=O)[O-])ccc3OC2)cc1`, the activity change, negative = inhibition was -1.29% [at 7.67 µM].

In the case of `CCOC(=O)NNc1cc(C(F)(F)F)ccn1`, the Potency result was “inactive”.

Regarding `Oc1[nH]c2ccc(Br)cc2c1N=Nc1nn[nH]n1`, the Potency entry is “inactive”.

`COc1ccccc1P(=O)(c1ccccc1)c1ccccc1NC(C)=O` (stereo unspecified): the Potency entry was “inactive”.

For the molecule `CC(C)=CCc1c(O)c(CC=C(C)C)c2occ(-c3ccc(O)cc3)c(=O)c2c1O`, the Potency entry is “inactive”.

As to `CC(=O)c1cc(NC(=O)c2ccccc2)c(=O)oc1/C=C/N(C)C`, the Potency is 10 µM (active).

For `O=C(NCc1cccs1)c1cc(-c2ccccn2)nc2ccc(Br)cc12`, the Potency is 10 µM (active).

With `COc1ccc(/C(O)=C2\C(=O)C(=O)N(Cc3ccco3)C2c2ccc(OC)cc2OC)cc1` (stereo unspecified), the activity change, negative = inhibition was -2.14% [at 46.1 µM].

With `O=c1[nH]nc(SCCS(=O)(=O)c2ccc(F)cc2)n1-c1ccccc1C(F)(F)F`, the Potency entry was “inactive”.

For the molecule `CC1(C)CCCC2=C1CC1C(=O)N(c3ccccc3)C(=O)C1C2` (stereo unspecified), the Potency result was “inactive”.

Take `Cc1noc(C)c1S(=O)(=O)Nc1cc(C(F)(F)F)ccc1N1CCOCC1`: the Potency entry is “inactive”.

Turning to `CCCn1c(=NC(C)=O)c(C(=O)OCC)cc2c(=O)n3ccccc3nc21`, the activity change, negative = inhibition is -12.6% [at 46.1 µM].

In the case of `O=C(CC(=O)Nc1ccc(Cl)c(Cl)c1)N/N=C/c1ccc(O)cc1`, the Potency entry was “inactive”.

`CC(=O)NCc1ccc(S(=O)(=O)NC2CCN(Cc3ccccc3)CC2)cc1`: the Potency entry is “inactive”.

Consider `COc1ccc(CN2CCOC2=O)cc1OC`, for which the Potency result is “inactive”.

`COc1cccc(Nc2nc(N)c([N+](=O)[O-])c(NCc3ccco3)n2)c1`: the Potency result was “inactive”.

Take `Cn1c(SCC(=O)N2CCOCC2)nnc1-c1ccc2ncccc2c1`: the Potency result is “inactive”.

As to `C/C(=N/NC(=O)CC(=O)N/N=C(\C)c1ccc([N+](=O)[O-])cc1)c1ccc([N+](=O)[O-])cc1`, the Potency result was “inactive”.

Consider `O=C(Nc1ccccc1)/C(=C/c1ccc([N+](=O)[O-])cc1)NC(=O)c1ccccc1`, for which the Potency result is “inactive”.

As to `COC(=O)c1cn(C(=O)c2ccc(Cl)cc2)c2ccccc12`, the Potency result was “inactive”.

As for `Cc1ccc(S(=O)(=O)N2CC(=O)Nc3ccccc32)cc1C`, the Potency result is “inactive”.

Take `O=C(Cn1nnc(N2CCCCC2)n1)c1ccc(Cl)c(Cl)c1`: the Potency result was “inactive”.

`CCN(CC)P(=O)(Nc1ccc(SC(F)F)cc1)c1ccc(N(C)C)cc1NC(=O)c1ccco1` (stereo unspecified): the Potency is 5.01 µM (active).

Regarding `O=C1CN(c2nc(-c3ccccc3)c3cc(Br)ccc3n2)c2ccccc2N1`, the Potency was 6.31 µM (active).

For `COc1cc2c(cc1OC)C(/C=C/c1ccco1)=NCC2`, the Potency entry is “inactive”.

As to `O=C(C[n+]1ccc2c(c1)nnn2-c1ccccc1)c1ccc(Cl)cc1`, the Potency entry was “inactive”.

As to `COc1ccc(C2/C(=C(/O)c3ccccc3)C(=O)C(=O)N2c2ncccn2)cc1OC` (stereo unspecified), the Potency entry is “inactive”.

With `Cc1ccc(C)c(S(=O)(=O)N2CC(=O)Nc3ccccc32)c1`, the Potency result was “inactive”.

As to `Cc1cccc2c1-c1sc(C(=O)NCCCN3CCc4ccccc4C3)cc1CO2`, the Potency result was “inactive”.

`COc1ccc(Br)c2c1C(=O)CC2`: the Potency entry is “inactive”.

As to `CCCc1nc2c(C)cc(-c3nc4ccccc4n3C)cc2n1Cc1ccc(-c2ccccc2C(=O)O)cc1`, the Potency is 1.26 µM (active).

For `O=C(CSc1nc2ccccc2s1)Nc1ccc(C(=O)O)cc1`, the Potency result was “inactive”.

`COc1ccccc1C1/C(=C(/O)c2ccc(OC(C)C)cc2)C(=O)C(=O)N1c1cc(C)on1` (stereo unspecified): the Potency entry was “inactive”.

In the case of `O=C(/C(=C/c1cccc(Cl)c1)c1nc2ccccc2[nH]1)c1ccccc1`, the Potency was 10 µM (active).

As to `COc1cc2nc(Cl)nc(NCCO)c2cc1OC`, the Potency result was “inactive”.

For `O=C(Cn1cnc2cc([N+](=O)[O-])ccc2c1=O)NC(=O)NCc1ccccc1`, the Potency result is “inactive”.

Regarding `CC1(C)Cc2nc3sc4c(SCC(=O)NC(c5ccccc5)c5ccccc5)ncnc4c3cc2CO1`, the Potency was 1.26 µM (active).

On to `Cc1cccc(NC(=O)c2sc(-c3ccccc3)nc2-c2ccc([N+](=O)[O-])cc2)c1`, for which the Potency result is “inactive”.

For the molecule `Cc1ccc(CSCC(N)C(=O)O)cc1` (stereo unspecified), the Potency entry is “inactive”.

For `COc1ccc(NC(=S)Nc2ccccc2Cl)cn1`, the Potency result is “inactive”.

In the case of `CC(=O)Nc1ccc(NC(=O)CSc2ncnc3c2cnn3Cc2ccccc2)cc1`, the Potency result is “inactive”.

For `COc1ccc(S(=O)(=O)Nc2ccc(O)c(Sc3nc4ccccc4s3)c2)cc1`, the Potency entry is “inactive”.

For the molecule `C/C(Cc1ccccc1)=N\NC(=O)CNC(=O)c1ccc2c(c1)OCCO2`, the Potency result is “inactive”.

On to `Cc1ccc(C(=O)CS(C)(=O)=O)cc1`, for which the Potency entry was “inactive”.

On to `COc1ccc(Nc2cc(Cl)ccc2C(=O)O)cn1`, for which the Potency entry is “inactive”.

Take `COc1ccc(C(=O)C2CCCN(Cc3ccc4nonc4c3)C2)c(C)c1` (stereo unspecified): the Potency result was “inactive”.

As for `COc1ccc(NC(=O)/C(Cl)=C(/Cl)S(=O)Cc2ccc(C)cc2)cn1` (stereo unspecified), the Potency was 1 µM (active).

Regarding `Cc1ccc(C)c2[nH]c(=O)c(CN(Cc3cccnc3)C(=S)NCc3ccco3)cc12`, the Potency result was “inactive”.

On to `C=CCn1c(=S)[nH]c2nc3c(cc2c1=O)COC(C)(C)C3`, for which the Potency entry is “inactive”.

Regarding `Cc1ccccc1Nc1scc(-c2ccc(Br)cc2)[n+]1-c1ccccc1C`, the Potency was 10 µM (active).

For `COC(=O)c1cc(NC(=O)c2ccco2)ccc1N1CCOCC1`, the Potency entry is “inactive”.
